# Experimental data taken from the supplement of paper PMC8728848.
# The sample as a whole holds a higher share of the strongest signals than the screen did.
# Assays:
# Test in all cases: glycan array binding signal (z-score within array); higher = stronger binding
# Settings in all cases: glycan notation: IUPAC condensed, linker removed
# Fuc(a1-2)Gal(b1-4)GlcNAc = molecular target: Fuc(a1-2)Gal(b1-4)GlcNAc
# In short: (§1)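 Glycan array data were curated from 3228 arrays in the Consortium for Functional Glycomics database and kept only where the protein sequence was available. Glycan names were converted to IUPAC-condensed notation, and columns mapping to the same glycan were averaged. The binding signal is a within-array Z-score, averaged across arrays of the same protein sequence at different concentrations or buffers and across linkers. Negative Z-scores can be read as non-binding.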
# [1] = molecular target: Fuc(a1-2)Gal(b1-4)GlcNAc(b1-2)[Fuc(a1-2)Gal(b1-4)GlcNAc(b1-4)]Man(a1-3)[Fuc(a1-2)Gal(b1-4)GlcNAc(b1-2)Man(a1-6)]Man(b1-4)GlcNAc(b1-4)GlcNAc
# In short: as §1
# [2] = molecular target: Fuc(a1-2)Gal(b1-4)[Fuc(a1-3)]GlcNAc
# In short: as §1
# [3] = molecular target: Fuc(a1-2)Gal6S(b1-3)GlcNAc
# In short: as §1
# [4] = molecular target: Fuc(a1-2)[Gal(a1-3)]Gal(b1-3)GlcNAc(b1-6)GalNAc
# In short: as §1
# [5] = molecular target: Fuc(a1-2)[Gal(a1-4)]Gal(b1-4)GlcNAc
# In short: as §1
# [6] = molecular target: Fuc(a1-2)[GalNAc(a1-3)]Gal(b1-3)GlcNAc(b1-3)GalNAc
# In short: as §1
# Fuc(a1-3)GlcNAc = molecular target: Fuc(a1-3)GlcNAc
# In short: as §1
# Gal(a1-3)Gal(b1-4)GlcNAc = molecular target: Gal(a1-3)Gal(b1-4)GlcNAc
# In short: as §1
# [7] = molecular target: Gal(a1-3)[Gal(a1-4)]Gal(b1-4)GlcNAc
# In short: as §1
# Gal(b1-2)Gal = molecular target: Gal(b1-2)Gal
# In short: as §1
# [8] = molecular target: Gal(b1-3)GlcNAc(b1-3)Gal(b1-4)GlcNAc(b1-6)[Gal(b1-3)GlcNAc(b1-3)]Gal(b1-4)Glc
# In short: as §1
# [9] = molecular target: Gal(b1-4)GlcNAc(b1-2)Man(a1-3)Man(b1-4)GlcNAc(b1-4)GlcNAc
# In short: as §1
# [10] = molecular target: Gal(b1-4)GlcNAc(b1-2)[Gal(b1-4)GlcNAc(b1-4)]Man(a1-3)[GlcNAc(b1-4)][Gal(b1-4)GlcNAc(b1-2)[Gal(b1-4)GlcNAc(b1-6)]Man(a1-6)]Man(b1-4)GlcNAc(b1-4)GlcNAc
# In short: as §1
# [11] = molecular target: Gal(b1-4)GlcNAc(b1-3)Gal(b1-4)GlcNAc(b1-2)Man(a1-3)[Gal(b1-4)GlcNAc(b1-3)Gal(b1-4)GlcNAc(b1-2)Man(a1-6)]Man(b1-4)GlcNAc(b1-4)GlcNAc
# In short: as §1
# [12] = molecular target: Gal(b1-4)GlcNAc(b1-3)Gal(b1-4)GlcNAc(b1-3)GalNAc
# In short: as §1
# [13] = molecular target: Gal(b1-4)GlcNAc(b1-3)Gal(b1-4)GlcNAc(b1-3)[Gal(b1-4)GlcNAc(b1-3)Gal(b1-4)GlcNAc(b1-6)]GalNAc
# In short: as §1
# Gal(b1-6)Gal = molecular target: Gal(b1-6)Gal
# In short: as §1
# Gal3S(b1-4)Glc = molecular target: Gal3S(b1-4)Glc
# In short: as §1
# Gal3S(b1-4)GlcNAc = molecular target: Gal3S(b1-4)GlcNAc
# In short: as §1
# [14] = molecular target: Gal3S(b1-4)[Fuc(a1-3)]Glc6S
# In short: as §1
# Gal3S4S(b1-4)GlcNAc = molecular target: Gal3S4S(b1-4)GlcNAc
# In short: as §1
# Gal6S(b1-4)GlcNAc = molecular target: Gal6S(b1-4)GlcNAc
# In short: as §1
# [15] = molecular target: GalNAc(b1-3)Gal(a1-6)Gal(b1-4)Glc
# In short: as §1
# [16] = molecular target: GalNAc(b1-4)GlcNAc(b1-2)Man
# In short: as §1
# [17] = molecular target: Glc(a1-4)Glc(a1-4)Glc(a1-4)Glc
# In short: as §1
# [18] = molecular target: GlcNAc(a1-4)Gal(b1-4)GlcNAc(b1-3)Gal(b1-4)[Fuc(a1-3)]GlcNAc(b1-3)Gal(b1-4)[Fuc(a1-3)]GlcNAc
# In short: as §1
# [19] = molecular target: GlcNAc(b1-3)Gal(b1-4)GlcNAc(b1-2)[GlcNAc(b1-3)Gal(b1-4)GlcNAc(b1-6)]Man(a1-6)[GlcNAc(b1-3)Gal(b1-4)GlcNAc(b1-2)Man(a1-3)]Man(b1-4)GlcNAc(b1-4)GlcNAc
# In short: as §1
# [20] = molecular target: GlcNAc(b1-3)Gal(b1-4)GlcNAc(b1-3)Gal(b1-4)GlcNAc(b1-2)Man(a1-3)[GlcNAc(b1-3)Gal(b1-4)GlcNAc(b1-3)Gal(b1-4)GlcNAc(b1-2)Man(a1-6)]Man(b1-4)GlcNAc(b1-4)GlcNAc
# In short: as §1
# [21] = molecular target: GlcNAc(b1-3)Gal(b1-4)GlcNAc(b1-3)[GlcNAc(b1-3)Gal(b1-4)GlcNAc(b1-3)]GalNAc
# In short: as §1
# [22] = molecular target: Fuc(a1-2)Gal(b1-4)GlcNAc(b1-3)Gal(b1-4)GlcNAc(b1-3)Gal(b1-4)GlcNAc
# In short: as §1
# [23] = molecular target: Fuc(a1-2)Gal(b1-4)GlcNAc6S
# In short: as §1
# Fuc(a1-2)[Gal(a1-3)]Gal = molecular target: Fuc(a1-2)[Gal(a1-3)]Gal
# In short: as §1
# [24] = molecular target: Gal(a1-3)Gal(b1-4)[Fuc(a1-3)]GlcNAc
# In short: as §1
# [25] = molecular target: Gal(b1-3)[Fuc(a1-4)]GlcNAc(b1-3)Gal(b1-4)GlcNAc
# In short: as §1
# [26] = molecular target: Gal(b1-3)[Fuc(a1-4)]GlcNAc(b1-3)Gal(b1-4)[Fuc(a1-3)]GlcNAc
# In short: as §1
# Gal3S(b1-4)Glc6S = molecular target: Gal3S(b1-4)Glc6S
# In short: as §1
# Gal3S6S(b1-4)GlcNAc6S = molecular target: Gal3S6S(b1-4)GlcNAc6S
# In short: as §1
# [27] = molecular target: GlcNAc(b1-4)Gal(b1-4)GlcNAc
# In short: as §1
# [28] = molecular target: Man(a1-2)Man(a1-3)[Man(a1-2)Man(a1-6)]Man
# In short: as §1
# [29] = molecular target: Man(a1-2)Man(a1-3)[Man(a1-2)Man(a1-6)]Man(a1-6)[Man(a1-2)Man(a1-2)Man(a1-3)]Man
# In short: as §1
# [30] = molecular target: Neu5Ac(a2-3)Gal(b1-4)[Fuc(a1-3)]GlcNAc(b1-3)Gal
# In short: as §1
# [31] = molecular target: Neu5Ac(a2-3)Gal(b1-4)[Fuc(a1-3)]GlcNAc(b1-6)[Gal(b1-3)]GalNAc
# In short: as §1
# [32] = molecular target: Neu5Ac(a2-6)Gal(b1-4)GlcNAc(b1-2)Man(a1-3)[GlcNAc(b1-2)Man(b1-4)GlcNAc(b1-2)Man(a1-6)]Man(b1-4)GlcNAc(b1-4)GlcNAc
# In short: as §1
# [33] = molecular target: Neu5Ac(a2-8)Neu5Ac(a2-8)Neu5Ac(a2-3)Gal(b1-4)Glc
# In short: as §1
binder,measurement,setting,value
"HA-00510 (Pseudomonas aeruginosa), Q02V39_PSEAB (protein) GVPIVNIATPNGAGLSNNHFRDYNVGANGLILNNATGKTQGTQLGGIILGNPNLKGQAAQVILNQVTGGNRSTLAGYTEVAGQSARVIVANPHGITCQGCGFINTPRATLTTGKPIMDGQRLERFQVDGGDIVVEGAELNVGNLEQFDLITRSAKLNAKLYAKNLNIVTGRNDVQADSLQATPRAADGSEKPQLAIDSSALGGMYAGAIRLVGTEQGVGVKLAGDMAASGGDIRIDASGKLSLAQASSQGDLKIAAQAVELNGKTYAGGSAEIRSAEELVNRQS",glycan array binding signal (z-score),Fuc(a1-2)Gal(b1-4)GlcNAc,0.548
same,glycan array binding signal (z-score),[1],1.8
same,glycan array binding signal (z-score),[2],-0.457
same,glycan array binding signal (z-score),[3],-1.39
same,glycan array binding signal (z-score),[4],-0.268
same,glycan array binding signal (z-score),[5],0.219
same,glycan array binding signal (z-score),[6],2.45
same,glycan array binding signal (z-score),Fuc(a1-3)GlcNAc,0.219
same,glycan array binding signal (z-score),Gal(a1-3)Gal(b1-4)GlcNAc,0.209
same,glycan array binding signal (z-score),[7],0.326
same,glycan array binding signal (z-score),Gal(b1-2)Gal,-0.657
same,glycan array binding signal (z-score),[8],0.121
same,glycan array binding signal (z-score),[9],-0.221
same,glycan array binding signal (z-score),[10],0.347
same,glycan array binding signal (z-score),[11],6.41
same,glycan array binding signal (z-score),[12],3.26
same,glycan array binding signal (z-score),[13],3.88
same,glycan array binding signal (z-score),Gal(b1-6)Gal,-0.435
same,glycan array binding signal (z-score),Gal3S(b1-4)Glc,0.114
same,glycan array binding signal (z-score),Gal3S(b1-4)GlcNAc,-0.217
same,glycan array binding signal (z-score),[14],0.258
same,glycan array binding signal (z-score),Gal3S4S(b1-4)GlcNAc,-0.526
same,glycan array binding signal (z-score),Gal6S(b1-4)GlcNAc,-0.516
same,glycan array binding signal (z-score),[15],-0.551
same,glycan array binding signal (z-score),[16],-1.01
same,glycan array binding signal (z-score),[17],0.18
same,glycan array binding signal (z-score),[18],0.682
same,glycan array binding signal (z-score),[19],0.061
same,glycan array binding signal (z-score),[20],4.3
same,glycan array binding signal (z-score),[21],-0.255
"Chaperone 60.2 (Mycobacterium tuberculosum), P9WPE7 (protein) MAKTIAYDEEARRGLERGLNALADAVKVTLGPKGRNVVLEKKWGAPTITNDGVSIAKEIELEDPYEKIGAELVKEVAKKTDDVAGDGTTTATVLAQALVREGLRNVAAGANPLGLKRGIEKAVEKVTETLLKGAKEVETKEQIAATAAISAGDQSIGDLIAEAMDKVGNEGVITVEESNTFGLQLELTEGMRFDKGYISGYFVTDPERQEAVLEDPYILLVSSKVSTVKDLLPLLEKVIGAGKPLLIIAEDVEGEALSTLVVNKIRGTFKSVAVKAPGFGDRRKAMLQDMAILTGGQVISEEVGLTLENADLSLLGKARKVVVTKDETTIVEGAGDTDAIAGRVAQIRQEIENSDSDYDREKLQERLAKLAGGVAVIKAGAATEVELKERKHRIEDAVRNAKAAVEEGIVAGGGVTLLQAAPTLDELKLEGDEATGANIVKVALEAPLKQIAFNSGLEPGVVAEKVRNLPAGHGLNAQTGVYEDLLAAGVADPVKVTRSALQNAASIAGLFLTTEAVVADKPEKEKASVPGGGDMGGMDF",glycan array binding signal (z-score),Fuc(a1-2)Gal(b1-4)GlcNAc,1.32
same,glycan array binding signal (z-score),[22],-0.159
same,glycan array binding signal (z-score),[23],4.33
same,glycan array binding signal (z-score),Fuc(a1-2)[Gal(a1-3)]Gal,-0.04
same,glycan array binding signal (z-score),[24],-0.652
same,glycan array binding signal (z-score),Gal(b1-2)Gal,-0.591
same,glycan array binding signal (z-score),[25],3.11
same,glycan array binding signal (z-score),[26],-0.254
same,glycan array binding signal (z-score),Gal3S(b1-4)Glc6S,4.1
same,glycan array binding signal (z-score),Gal3S6S(b1-4)GlcNAc6S,3.22
same,glycan array binding signal (z-score),[27],-0.93
same,glycan array binding signal (z-score),[28],1.47
same,glycan array binding signal (z-score),[29],-1.16
same,glycan array binding signal (z-score),[30],-0.716
same,glycan array binding signal (z-score),[31],-0.295
same,glycan array binding signal (z-score),[32],3.89
same,glycan array binding signal (z-score),[33],-0.208
